From PubChem BioAssay (Tox21)
Unmarked numbers belong to inactive results. Inconclusive results are not listed. Entries that show only a call come without a potency. Active and inactive are the calls of the source. Unless noted, calls come from the whole dose curve; as a rule, active = well fitted curve in the direction sought with a large enough effect in the repeat runs; inconclusive = weak or mixed curves; inactive = no such curve, though single readings can be large; an effect the other way counts as inactive or inconclusive.

Assays:
[1] = qHTS assay for small molecule agonists of the p53 signaling pathway (AID 651631; calls by dose curve; note: nearly all actives have a fitted effect of over 15% in size)
Summary of the method: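 HCT-116 cells carrying a stable p53 response element–beta-lactamase reporter were plated, rested 5 h at 37 °C, then exposed to compound in DMSO for 16 h at 37 °C; reporter activity was read as FRET substrate fluorescence after 2 h at room temperature.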

[2] = qHTS assay for small molecules that induce genotoxicity in human embryonic kidney cells expressing luciferase-tagged ATAD5 (AID 651632); note: nearly all actives have a fitted effect of over 15% in size
Summary of the method: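 Luminescent reporter readout, HEK293T ATAD5-luc line: 16 hr drug exposure (37C, 5% CO2) followed by Amplite, 30 min RT.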

[3] = qHTS assay for small molecule agonists of the p53 signaling pathway - cell viability (AID 651633; calls by dose curve; note: series mostly up to about 83 µM; nearly all actives have a fitted effect of over 30% in size)
Summary of the method: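 Viability counter-read: CellTiter-Glo luminescence (30 min, room temperature) in the same p53RE-bla plates. These plates had been exposed to compounds for 16 h at 37 C.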

[4] = qHTS assay for small molecules that induce genotoxicity in human embryonic kidney cells expressing luciferase-tagged ATAD5 - cell viability (AID 651634; calls by dose curve; note: nearly all actives have a fitted effect of over 25% in size)
Summary of the method: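 Viability read: CellTiter-Fluor fluorescence, 30 min at 37C. Cells: HEK293T, luciferase-tagged ATAD5. Exposure: 15.5 hr, 37C, 5% CO2, compound or DMSO vehicle.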

[5] = qHTS assay for small molecule disruptors of the mitochondrial membrane potential - cell viability (AID 720634; calls by dose curve;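 note: human HepG2 liver cancer cells; series mostly up to about 83 µM; nearly all actives have a fitted effect of over 20% in size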)
Summary of the method: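 HepG2, 1 hr compound, 37 C. ATP luminescence via CellTiter-Glo, 30 min RT, same well as m-MPI.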

[6] = qHTS assay for small molecule disruptors of the mitochondrial membrane potential (AID 720635); note: potency is the fitted concentration of half-maximal effect
Summary of the method: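 Mitochondrial membrane potential tracked with Mito-MPS dye, red aggregates (ex 540/em 590 nm) against green monomers (ex 490/em 535 nm). Compound treatment 1 hr at 37C, dye 30 min in HepG2.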

[7] = qHTS assay to test for compound auto fluorescence at 590 nm (red) in HepG2 cells (AID 720674)
Summary of the method: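 1 hr compound incubation on HepG2 cells, 37 C, 5% CO2; plate read ex 540 nm / em 590 nm; intensities reported as Rose Bengal sodium equivalents.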

[8] = qHTS assay to test for compound auto fluorescence at 535 nm (green) in HepG2 cells (AID 720675)
[9] = qHTS assay to test for compound auto fluorescence at 460 nm (blue) in HEK293 cells (AID 720678)
Summary of the method: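 HEK293 cells (2,000 per well, medium with 10% dialyzed FBS) attached for 4-5 hr at 37C, then received compound and stood overnight at 37C, 5% CO2. Blue fluorescence was read at Ex/Em 405/460 nm and expressed relative to triamterene.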

[10] = qHTS assay to test for compound auto fluorescence at 590 nm (red) in HEK293 cells (AID 720679)
Summary of the method: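 HEK293 cells (2,000/well, medium with 10% dialyzed FBS) attached for 4-5 hr at 37C, received 23 nL compound and were incubated overnight at 37C, 5% CO2. Red fluorescence was then read at 540/590nm Ex/Em, referenced to Rose Bengal sodium.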

[11] = qHTS assay to test for compound auto fluorescence at 535 nm (green) in HEK293 cells (AID 720680)
[12] = qHTS assay to test for compound auto fluorescence at 460 nm (blue) in HEK293 cell free culture (AID 720681)
Summary of the method: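 Blue fluorescence (Ex 405/Em 460 nm, triamterene-equivalent) was read immediately after pin transfer of compound or DMSO into medium (DMEM, 10% FBS) without cells.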

[13] = qHTS assay to test for compound auto fluorescence at 535 nm (green) in HEK293 cell free culture (AID 720682)
Summary of the method: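 Read-out: 485/535 nm fluorescence intensity, calibrated against fluorescein. Medium only (DMEM + 10% FBS, no cells); test compound or DMSO vehicle added by pintool before plate reading.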

[14] = qHTS assay to test for compound auto fluorescence at 590 nm (red) in HEK293 cell free culture (AID 720683)
Summary of the method: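 Red-channel autofluorescence of compounds in culture medium (DMEM, 10% FBS), no cells, measured at 540/590 nm. Rose Bengal sodium is the reference fluorophore for equivalence.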

[15] = qHTS assay to test for compound auto fluorescence at 590 nm (red) in HepG2 cell free culture (AID 720684)
Summary of the method: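 Plate contents were MEM with 10% FBS plus test compound or DMSO, no cells. Fluorescence was recorded with 540 nm excitation and 590 nm emission.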

[16] = qHTS assay to test for compound auto fluorescence at 460 nm (blue) in HepG2 cell free culture (AID 720685)
Summary of the method: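 Compound (23 nL) or DMSO pinned into cell-free MEM with 10% FBS; blue fluorescence read at 405/460 nm excitation/emission, expressed as auto-fluorescence equivalency to triamterene.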

[17] = qHTS assay to test for compound auto fluorescence at 535 nm (green) in HepG2 cell free culture (AID 720686)
[18] = target: Glucocorticoid receptor (Homo sapiens) (UniProt P04150); test: qHTS assay to identify small molecule agonists of the glucocorticoid receptor (GR) signaling pathway (AID 720691; active = well fitted activation curve with a large enough effect in the signal ratio in the repeat runs, not every such curve was filed as active; the % refers to the signal ratio)
Summary of the method: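 qHTS in GR-bla HeLa cells: 4 h settling at 37 C/5% CO2, 18 h compound incubation at 37 C, 2 h LiveBLAzer B/G FRET substrate at room temperature, fluorescence intensity measured.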

[19] = target: Glucocorticoid receptor (Homo sapiens) (UniProt P04150); test: qHTS assay to identify small molecule antagonists of the glucocorticoid receptor (GR) signaling pathway (AID 720692; active = well fitted inhibition curve with a large enough effect in the signal ratio in the repeat runs, not every such curve was filed as active; the % refers to the signal ratio)
Summary of the method: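 Inhibition of glucocorticoid signalling is measured in HeLa cells with a GRE-controlled beta-lactamase reporter; cells are co-treated with compound and 5 nM dexamethasone (final) for 18 h before FRET substrate readout.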

[20] = qHTS assay to test for compound auto fluorescence at 460 nm (blue) in HepG2 cells (AID 720687)
Summary of the method: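 Blue-channel autofluorescence (Ex/Em 405/460 nm, triamterene-equivalent) was measured after 1 hr compound exposure at 37 C, 5% CO2. Cells were HepG2, plated overnight at 37 C in MEM plus 10% FBS.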

Sequence of Glucocorticoid receptor (Homo sapiens) (P04150 whole entry, looked up): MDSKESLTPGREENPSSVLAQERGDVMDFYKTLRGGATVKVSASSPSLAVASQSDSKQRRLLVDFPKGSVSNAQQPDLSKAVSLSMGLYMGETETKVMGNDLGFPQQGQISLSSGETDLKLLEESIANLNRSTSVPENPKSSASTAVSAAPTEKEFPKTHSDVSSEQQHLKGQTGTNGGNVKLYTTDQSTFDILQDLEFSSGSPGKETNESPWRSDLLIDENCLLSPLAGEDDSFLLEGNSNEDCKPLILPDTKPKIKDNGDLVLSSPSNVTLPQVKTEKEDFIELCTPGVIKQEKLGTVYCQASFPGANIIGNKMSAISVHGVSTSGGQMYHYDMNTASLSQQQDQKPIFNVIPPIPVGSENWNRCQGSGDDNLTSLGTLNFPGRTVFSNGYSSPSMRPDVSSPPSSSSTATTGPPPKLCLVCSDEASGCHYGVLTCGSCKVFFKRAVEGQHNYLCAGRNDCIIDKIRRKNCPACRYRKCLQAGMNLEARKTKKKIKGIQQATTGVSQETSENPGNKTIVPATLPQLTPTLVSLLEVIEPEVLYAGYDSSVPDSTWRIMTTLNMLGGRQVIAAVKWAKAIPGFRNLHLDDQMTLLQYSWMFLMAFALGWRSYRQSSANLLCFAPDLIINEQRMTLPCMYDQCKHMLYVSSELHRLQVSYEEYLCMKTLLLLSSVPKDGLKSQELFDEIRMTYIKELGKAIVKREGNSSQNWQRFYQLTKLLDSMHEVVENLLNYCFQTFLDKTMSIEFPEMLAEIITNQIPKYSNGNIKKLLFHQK

Structure (SMILES) | outcome [1] | outcome [2] | outcome [3] | Potency [4] | outcome [5] | Potency [6] | outcome [7] | outcome [8] | outcome [9] | outcome [10] | outcome [11] | outcome [12] | outcome [13] | outcome [14] | outcome [15] | outcome [16] | outcome [17] | Potency [18] | outcome [19] | outcome [20]
C=C[C@@H](C)CCC=C(C)C | inactive | inactive | inactive | inactive | inactive | inactive | inactive | inactive | inactive | inactive | inactive | inactive | inactive | inactive | inactive | inactive | inactive | inactive | inactive | –
Nc1ccnc(=O)[nH]1 | inactive | inactive | inactive | inactive | inactive | inactive | inactive | inactive | inactive | inactive | inactive | inactive | inactive | inactive | inactive | inactive | inactive | inactive | inactive | –
C=CCOCC(CO)(COCC=C)COCC=C | inactive | inactive | inactive | inactive | inactive | inactive | inactive | inactive | inactive | inactive | inactive | inactive | inactive | inactive | inactive | – | inactive | inactive | inactive | inactive
CCOC(=O)CC#N | inactive | inactive | inactive | inactive | inactive | inactive | inactive | inactive | inactive | inactive | inactive | inactive | inactive | inactive | inactive | – | inactive | – | inactive | inactive
C/C=C(\C)C(=O)OCC/C=C\CC | inactive | inactive | inactive | inactive | inactive | inactive | inactive | inactive | inactive | inactive | inactive | inactive | inactive | inactive | inactive | inactive | inactive | inactive | inactive | –
Cc1cc(O)c2c(c1)C(=O)c1cccc(O)c1C2=O | inactive | inactive | inactive | inactive | inactive | 11.9 µM (active) | inactive | inactive | inactive | inactive | inactive | inactive | – | inactive | inactive | – | inactive | – | – | inactive
CCCCCCCCCCC | inactive | inactive | inactive | inactive | inactive | inactive | inactive | inactive | inactive | inactive | inactive | inactive | inactive | inactive | inactive | inactive | – | inactive | inactive | inactive
